According to PubChem BioAssay AID1211 (NMMLSC, 2008):
Active and inactive are the calls of the source. How the calls were made is not given here.

Target: Estrogen receptor (Homo sapiens) (UniProt P03372)
Test: displacement of fluorescent estrogen from ERalpha – cell-based, Cos7 ERalpha-GFP, flow cytometry, primary screen (AID 1211);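 further: 0% = DMSO vehicle wells and 100% = no E2-Alexa633 signal left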
Details: fluorescent ligand competition, stronger effect = higher value

Sequence of Estrogen receptor (Homo sapiens) (P03372 whole entry, looked up): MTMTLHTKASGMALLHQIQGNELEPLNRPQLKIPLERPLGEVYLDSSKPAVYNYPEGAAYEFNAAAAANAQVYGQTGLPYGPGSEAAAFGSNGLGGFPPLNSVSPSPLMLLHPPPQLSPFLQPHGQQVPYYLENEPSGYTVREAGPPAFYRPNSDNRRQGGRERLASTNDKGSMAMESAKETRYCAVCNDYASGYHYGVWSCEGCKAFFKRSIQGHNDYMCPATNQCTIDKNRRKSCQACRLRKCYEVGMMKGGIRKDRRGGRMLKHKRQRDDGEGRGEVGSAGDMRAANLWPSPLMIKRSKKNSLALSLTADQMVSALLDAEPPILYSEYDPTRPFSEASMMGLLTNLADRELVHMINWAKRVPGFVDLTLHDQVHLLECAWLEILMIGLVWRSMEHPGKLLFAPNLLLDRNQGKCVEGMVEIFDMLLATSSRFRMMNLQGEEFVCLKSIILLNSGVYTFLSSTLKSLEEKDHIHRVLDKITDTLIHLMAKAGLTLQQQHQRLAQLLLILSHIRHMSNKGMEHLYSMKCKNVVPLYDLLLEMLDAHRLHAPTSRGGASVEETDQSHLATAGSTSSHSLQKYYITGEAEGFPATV

SMILES	inhibition of ligand binding (at 10 µM)	inhibition of ligand binding (binding inhibition, at 0.1 µM)
CC(C)CC(=O)Nc1ccc(C(=O)COc2ccc(-c3nnco3)cc2)cc1	28% (inactive)	23%
COc1ccc(/C=N/NC(=O)c2nc(-c3ccccc3)n(-c3ccccc3)n2)c(O)c1	41% (inactive)	52%
Cn1c(-c2ccc(N)cc2)nc2ccccc21	23% (inactive)	15%
O=S(=O)(NCC(O)COCc1ccco1)c1cccs1 (configuration not stated)	7% (inactive)	4%
CCOC(=O)C1=c2/c(=C/c3ccccc3OC)c(N)c(C#N)n2C(=O)C(c2ccccc2OC)S1 (configuration not stated)	34% (inactive)	21%
COC(=O)c1ccc2c(=O)n(CCCCCC(=O)NCc3ccc4c(c3)OCO4)c(=O)[nH]c2c1	19% (inactive)	18%
COC(=O)c1ccccc1NC(=O)c1noc2c1CCC2	25% (inactive)	21%
Nc1ccc2oc(-c3ccccc3Cl)cc(=O)c2c1O	46% (inactive)	30%
O=C(Nc1cccc2cccc(NC(=O)c3ccco3)c12)c1ccco1	54% (inactive)	46%
CN1CCc2cccc3c2[C@@H]1Cc1ccc(O)c(O)c1-3	42% (inactive)	6%
Cc1ccnc(NS(=O)(=O)c2ccc(NC(=O)c3cc(-c4ccc(Br)cc4)nc4ccccc34)cc2)n1	49% (inactive)	47%
Cc1cc(C)c(S(=O)(=O)/N=C2\C=CC(=O)C(Cl)=C2)c(C)c1	20% (inactive)	7%
CC1(C)OC(C)(C)/C(=C/Nc2ccc(O)cc2)C1=O	10% (inactive)	12%
CC(=O)Nc1ccc(OC(=O)CC2SC(=O)NC2=O)cc1 (configuration not stated)	51% (inactive)	60%
CCN(CC)c1ccc(-c2nn3c(-c4ccccc4OC)nnc3s2)cc1	40% (inactive)	25%
Nc1nc(-c2ccc3c(c2)NC(=O)CO3)cs1	32% (inactive)	12%
Oc1ccc(-c2nc3ccc4ccccc4c3c3c2CCC3)cc1O	41% (inactive)	44%
Cc1ccc(-c2nn(-c3ccccc3)cc2/C=N/NC(=O)c2ccc(Br)o2)cc1	42% (inactive)	49%
CC1(C)Cc2c(sc3c4nnnn4c4nnnn4c23)CO1	12% (inactive)	21%
O=C1NCCCC2c3cc(O)c4ccccc4c3OC12N1CCCCC1 (configuration not stated)	25% (inactive)	23%
Nc1ccc2nc(-c3cccs3)[nH]c2c1	10% (inactive)	49%
COc1ccccc1N1CCN(C(=O)c2ccc3nc(-c4ccco4)c(-c4ccco4)nc3c2)CC1	36% (active)	82%

SMILES	inhibition of ligand binding (at 10 µM)	inhibition of ligand binding (binding inhibition, at 0.1 µM)
COc1nc(-c2ccc(Cl)cc2)ccc1-c1noc(-c2ccco2)n1	57% (inactive)	14%
O=C1C(c2ccnc3ccccc23)=C(O)c2ccccc21	26% (inactive)	28%
O=C(Nc1ccc(N2CCCC2)cc1)C(c1ccccc1)c1ccccc1	63% (inactive)	7%
O=c1oc2ccccc2cc1-c1ccc(O)cc1O	33% (inactive)	18%
COC(=O)c1[nH]c2ccc(C)cc2c1NC(=O)CN1CCCc2ccccc21	49% (inactive)	9%
CCOc1ccc(Nc2oc(-c3ccccc3Cl)nc2C#N)cc1	29% (inactive)	35%
COC(=O)c1c(NC(=O)Cc2cccs2)sc2c1CCCC2	57% (active)	70%
CC(=O)OC1CC(C)(C)N(OC(=O)c2ccc(N)cc2)C(C)(C)C1	6% (inactive)	7%
O=C(CSc1nnc(Nc2ccccc2F)s1)NCc1ccco1	3% (inactive)	3%
COc1cc2c(cc1OC)C(Cc1ccc(O)cc1)NCC2 (configuration not stated)	26% (inactive)	32%
CCOC(=O)CSc1nn(C)c(=S)s1	52% (inactive)	38%
O=c1cc(O)c2c(=O)n(-c3ccccc3)c3c(c2o1)CCCCCC3	31% (inactive)	1%
COc1cc(-c2nc3ccccn3c2/N=C/c2ccccc2)ccc1O	53% (inactive)	11%
Oc1ccc(-c2nnc(-c3ccccc3)c(-c3ccccc3)n2)cc1	47% (inactive)	51%
CCCCCc1nnc(NC(=O)Cc2cccs2)s1	26% (inactive)	8%
COCCNC(=O)c1c(N)n(/N=C/c2cccs2)c2nc3ccccc3nc12	41% (inactive)	6%
CCCSc1nc(C)c(-c2csc(C(C#N)=C3CCCC3)n2)cc1C#N	37% (inactive)	44%
CCOC(=O)CN1C(c2ccc(O)cc2)Nc2ccc(Br)cc2C1c1ccccc1 (configuration not stated)	24% (inactive)	11%
COc1ccc(C)cc1-n1nnnc1SCC(=O)NC(=O)NCc1ccco1	15% (inactive)	26%
Nc1ccc(-c2cc(-c3cccc(N)c3)nc(-c3ccccc3)n2)cc1	42% (inactive)	2%
Cc1ccc(Cc2cncc(O)c2)cc1S(=O)(=O)O	36% (inactive)	20%
Cc1occc1C(=O)NCc1cccc(CNC(=O)c2ccoc2C)c1	39% (inactive)	26%

SMILES	inhibition of ligand binding (at 10 µM)	inhibition of ligand binding (binding inhibition, at 0.1 µM)
O=C(NNC(=O)c1ccc(SCC2CCCO2)c([N+](=O)[O-])c1)c1ccc(Cl)c([N+](=O)[O-])c1 (configuration not stated)	35% (inactive)	45%
C/C(=N\Nc1ccc([N+](=O)[O-])cc1)c1cccc(N)c1	4% (inactive)	35%
COc1cc(/C=C2\OC(=O)c3c(OC)cccc32)ccc1O	24% (inactive)	28%
COC(=O)c1ccc(-c2n[nH]c(=O)c3ccccc23)cc1	0% (inactive)	16%
O=C1c2ccccc2NC(c2cccnc2)N1c1ccccc1F (configuration not stated)	14% (inactive)	35%
CCOc1ccccc1C1C(C#N)=C(N)Nc2onc(-c3ccccc3)c21 (configuration not stated)	9% (inactive)	20%
COc1cc2c(cc1O)C(Cc1ccc(O)cc1)NCC2 (configuration not stated)	34% (inactive)	8%
Cc1cccn2c(=O)c3cc(C(=O)O)n(C)c3nc12	33% (inactive)	17%
O=C(Nc1ccccc1N1CCOCC1)c1cc(-c2ccco2)nc2ccccc12	15% (inactive)	22%
COC(=O)c1cnn2c(C(F)(F)F)cc(-c3ccco3)nc12	0% (inactive)	32%
CCC(=O)Nc1ccc(C(=O)Cn2nc(C(=O)O)c3ccccc3c2=O)cc1	50% (inactive)	30%
Cc1ccc(N=Cc2ccc(O)cc2O)cc1F	29% (inactive)	2%
CN(C)NC(=S)Nc1ccc2nc(-c3ccccn3)c(-c3ccccn3)nc2c1	11% (inactive)	4%
Cc1ccccc1CSCC(=O)NC(=O)NCc1ccco1	53% (inactive)	27%
COc1ccc(OC)c(N2C(=O)[C@@H]3C(c4ccccc4Cl)=NO[C@@H]3C2=O)c1	57% (inactive)	24%
Cc1c(Cl)cccc1NS(=O)(=O)c1ccc2c(c1)C1C=CCC1C(c1ccc(C(=O)O)cc1)N2 (configuration not stated)	55% (inactive)	1%
O=C(/C=C/c1ccc(O)cc1)c1ccc(O)cc1O	62% (inactive)	18%
O=C(Nc1ccc(O)cc1C(=O)O)c1ccc2c(c1)C(=O)N(Cc1ccco1)C2=O	33% (active)	86%
O=C(Cc1cccs1)Nc1ccc(-c2nnn(CC(=O)N3CCOCC3)n2)cc1	15% (inactive)	55%
O=C(Nc1ccc(-c2nc3ccc(NC(=O)c4cccs4)cc3[nH]2)cc1)c1cccs1	39% (inactive)	20%
COc1ccc(OC)c(NC(=O)CSc2nc3ccccc3c3nc4ccccc4n23)c1	26% (inactive)	60%
O=C(O)C1OC(Oc2c(-c3ccc(O)c(O)c3)oc3cc(O)cc(O)c3c2=O)C(O)C(O)C1O (configuration not stated)	0% (inactive)	62%

SMILES	inhibition of ligand binding (at 10 µM)	inhibition of ligand binding (binding inhibition, at 0.1 µM)
Cc1nn2cc(-c3ccc(N)cc3)nc2s1	28% (inactive)	53%
Nc1ccc2nc(CN3CCOCC3)[nH]c2c1	42% (inactive)	41%
CC12CCC(=O)N1C(C(=O)OCC(=O)Nc1sccc1C#N)CS2 (configuration not stated)	47% (active)	89%
COc1ccc(NC(=O)c2ccco2)cc1N	2% (inactive)	3%
COC1=C/C(=C/c2c(N)n3cc(C)sc3nc2=O)C=CC1=O	34% (inactive)	10%
C[C@]12CC[C@@H]3c4ccc(O)cc4[C@@H](O)C[C@H]3[C@@H]1CC[C@@H]2O	64% (active)	78%
CCn1c2ccccc2c2cc(NC(=O)CSc3nnc(-c4ccc(OC)cc4)n3N)ccc21	53% (inactive)	17%
O=c1[nH]c(N/N=C/c2ccc(O)cc2)nc2ccccc12	23% (inactive)	37%
COc1ccc(-c2nn(-c3ccccc3)cc2/C=C2/SC(=S)N(Cc3ccco3)C2=O)c(C)c1	21% (active)	67%
CCc1ccc(Nc2nc(N)nc(CSc3nnnn3-c3ccccc3)n2)cc1	49% (inactive)	16%
CC1CCN(S(=O)(=O)c2ccc(NC(=O)Cc3cccs3)cc2)CC1	62% (inactive)	56%
Nc1ccc2nc(-c3ccc(N)c(Cl)c3)[nH]c2c1	31% (inactive)	12%
CCN(CC)CCCNC(=O)c1nn(-c2ccccc2OC)c(=O)c2ccccc12	39% (inactive)	62%
O=Cc1ccc2oc3nc4n(c(=O)c3c(=O)c2c1)CCCS4	40% (inactive)	15%
CCCC1Nc2ccc(C(=O)O)cc2C2C=CCC12 (configuration not stated)	22% (inactive)	64%
N#CC1=C(N)OC2=C(CCC/C2=C/c2ccoc2)C1c1ccoc1 (configuration not stated)	56% (inactive)	40%
Cc1ccc2[nH]c(=O)c(-c3nc4ccccn4c3NCc3ccco3)cc2c1	23% (inactive)	16%
Nc1cc2sc(-c3ccc(C(=O)O)cc3)nc2cc1Cl	24% (inactive)	49%
CSc1ccc(S(=O)(=O)Nc2cccc(F)c2)cc1	45% (inactive)	54%
O=c1cc(-c2ccc(O)c(O)c2)oc2c(C3O[C@H](CO)[C@@H](O)[C@H](O)[C@H]3O)c(O)cc(O)c12 (some centres not stated)	28% (inactive)	27%
